According to PubChem BioAssay AID1004 (SRMLSC, 2008):
A number with no mark means an inactive call. Calls of active or inactive are those of the source.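 The calls were made as follows: active = viability at 10 µM of 29.74% or lower, 3 SD below the compound median; inactive = the rest.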

Test: viability of HCT116 lacking mutant beta-catenin – cell-based, DP diverse set, validation, pilot screen (AID 1004)
Conditions: HCT116 (mutant beta-catenin deleted) viability, CellTiter-Glo, 60 h; at 10 µM; active compounds read low

Row | SMILES | viability
1 | CCCCCCCCCCCCCC(=O)O[C@@H]1[C@@H](C)[C@@]2(O)[C@@H](C=C(CO)C[C@]3(O)C(=O)C(C)=C[C@@H]23)[C@@H]2C(C)(C)[C@]12OC(C)=O | 82.7%
2 | CSC(=S)NCc1c[nH]c2ccccc12 | 95%
3 | C[C@]12CC[C@@H](O)C[C@@H]1CC[C@@H]1[C@@H]2CC[C@]2(C)C(=O)CC[C@@H]12 | 98.5%
4 | CCCN1CCC[C@@H]2Cc3cn[nH]c3C[C@H]21 | 103%
5 | CCCC[C@H]1C(=O)O[C@H](C)[C@H](NC(=O)c2cccc(NC=O)c2OC)C(=O)O[C@@H](C)[C@@H]1OC(=O)CC(C)C | 95.2%
6 | O=C1C=CC(=O)C(Cl)=C1 | 101%
7 | C[C@H]1CCC/C=C/C2C[C@H](O)C[C@H]2[C@H](O)/C=C/C(=O)O1 (some centres not stated) | 40.4%
8 | Nc1ccncc1 | 103%
9 | OCC1CCCN2CCCCC12 (configuration not stated) | 99.4%
10 | C=C(C)[C@H]1CN[C@H](C(=O)O)[C@H]1CC(=O)O | 94.1%
11 | CC(=O)O[C@H]1[C@H]2[C@@H](OC(=O)Cc3ccccc3)[C@@H](C)C[C@]2(OC(C)=O)C(=O)/C(C)=C/[C@@H]2[C@H](CC[C@@]13CO3)C2(C)C | 89.4%
12 | C=CCN1CC[C@]23c4c5ccc(O)c4O[C@H]2C(=O)CC[C@@]3(O)[C@H]1C5 | 96.6%
13 | CC[C@@]1(O)C(=O)OCc2c1cc1n(c2=O)-c2cc3ccccc3nc2C1 | 24.3% (active)
14 | NCCc1c[nH]c2ccc(O)cc12 | 100%
15 | N#CC(C#N)=Cc1cc(O)c(O)c([N+](=O)[O-])c1 | 101%
16 | COC[C@H]1OC(=O)c2coc3c2[C@@]1(C)C1=C(C3=O)C2CCC(=O)[C@@]2(C)C[C@H]1OC(C)=O (some centres not stated) | 78.1%
17 | N#CC(C#N)=Cc1ccc([N+](=O)[O-])c(O)c1 | 97.9%
18 | CC(C)(C)[C@]1(O)C[C@@H]2OC(=O)CC23C(=O)O[C@@H]2OC(=O)[C@H](O)C231 (some centres not stated) | 93.5%
19 | COC1=C[C@@H]2[C@@H]3Cc4ccc(OC)c(O)c4[C@]2(CCN3C)CC1=O | 96.9%
20 | O=C1C=C2C=C[C@@H]3C[C@@]2(O1)[C@H]1CCCCN31 | 86%
21 | CC/C(=C(\c1ccccc1)c1ccc(OCCN(C)C)cc1)c1ccccc1 | 67.6%
22 | COC(=O)C(O)C(O)(CCC(C)C)C(=O)OC1C(OC)=CC23CCCN2CCc2cc4c(cc2C13)OCO4 (configuration not stated) | 30%
